Tests used:
Assay in all cases: growth inhibition (% activity, log2 RLU normalised to DMSO / staurosporine); higher = more growth inhibition
Conditions in all cases: 33 µM
DIPGX29 = system: DIPGX29 (H3.3 K27M diffuse intrinsic pontine glioma line)
Summary of the method: (§1)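 Cells (pHGG lines and H9-derived neural stem cells) were plated on Geltrex-coated 384-well plates and exposed to approved drugs at a single final concentration of about 33 μM, in triplicate, for 7 days at 37 °C, 5% CO2. Log2-transformed CellTiter-Glo luminescence was normalised per plate to % activity between solvent and positive control wells, and the growth-inhibition value is the median over replicates.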

DIPGX37 = system: DIPGX37 (H3.3 K27M diffuse intrinsic pontine glioma line)
Summary of the method: as §1

DIPGX7 = system: DIPGX7 (H3.3 K27M diffuse intrinsic pontine glioma line)
Summary of the method: as §1

DIPGX9 = system: DIPGX9 (diffuse intrinsic pontine glioma line)
Summary of the method: as §1

HGGX39 = system: HGGX39 (paediatric high-grade glioma line)
Summary of the method: as §1

HGGX6 = system: HGGX6 (H3.3 G34R paediatric high-grade glioma line)
Summary of the method: as §1

HNSC = system: HNSC
Summary of the method: as §1

SUDIPGIV = system: SUDIPGIV (diffuse intrinsic pontine glioma line)
Summary of the method: as §1

SUDIPGVI = system: SUDIPGVI (diffuse intrinsic pontine glioma line)
Summary of the method: as §1

SUDIPGXIII = system: SUDIPGXIII (diffuse intrinsic pontine glioma line)
Summary of the method: as §1

Row | Structure (SMILES) | growth inhibition (DIPGX29) [%] | growth inhibition (DIPGX37) [%] | growth inhibition (DIPGX7) [%] | growth inhibition (DIPGX9) [%] | growth inhibition (HGGX39) [%] | growth inhibition (HGGX6) [%] | growth inhibition (HNSC) [%] | growth inhibition (SUDIPGIV) [%] | growth inhibition (SUDIPGVI) [%] | growth inhibition (SUDIPGXIII) [%]
1 | CC(=O)OCC(CCn1cnc2cnc(N)nc21)COC(C)=O | -2.6 | -4.6 | -0.979 | -2.76 | -5.59 | -3.73 | 33.5 | -3.45 | -13 | 2.17
2 | Nc1nc2ccc(OC(F)(F)F)cc2s1 | 2.99 | 4.46 | 3.41 | 4.59 | 2.04 | 2.46 | 4.46 | -0.776 | 2.57 | 1.66
3 | C[C@@H]1C[C@H]2[C@@H]3C[C@H](F)C4=CC(=O)C=C[C@]4(C)[C@@]3(F)[C@@H](O)C[C@]2(C)[C@@]1(O)C(=O)CO | 2.44 | 5.42 | 0.269 | 4.89 | 3.56 | -0.761 | 5.26 | -0.633 | 0.461 | -1.67
4 | CCOC(=O)N1CCC(=C2c3ccc(Cl)cc3CCc3cccnc32)CC1 | 2.36 | 3.66 | 1.58 | 1.03 | 1.57 | 1.37 | 5.38 | 3.97 | 1.47 | 0.514
5 | COCCCOc1cc(C[C@@H](C[C@H](N)[C@@H](O)C[C@H](C(=O)NCC(C)(C)C(N)=O)C(C)C)C(C)C)ccc1OC | 2.63 | -0.699 | 1.89 | 6.01 | 3.87 | 1.44 | 2.36 | -3.1 | 2.75 | 0.132
6 | C#Cc1cccc(Nc2ncnc3cc(OCCOC)c(OCCO)cc23)c1 | 6.22 | 3.87 | 4.89 | 4.84 | 9.77 | 9.46 | 31.8 | -3.74 | 2.81 | 0.549
7 | CCN1CC(CCN2CCOCC2)C(c2ccccc2)(c2ccccc2)C1=O (stereo not given) | 3.26 | 4.12 | 3.42 | 1.56 | 3.54 | 3.39 | 6.96 | 3.42 | 2.27 | -0.683
8 | Nc1c2ccccc2nc2ccccc12 | 17.5 | 1.87 | 5.31 | 20.4 | 12.2 | 14.7 | 58.1 | 14.3 | 5.87 | 0.896
9 | COC(=O)N[C@H](C(=O)N[C@@H](Cc1ccccc1)[C@@H](O)CN(Cc1ccc(-c2ccccn2)cc1)NC(=O)[C@@H](NC(=O)OC)C(C)(C)C)C(C)(C)C | -2.79 | -2.21 | 1.19 | -1.97 | -2.26 | -3.15 | -5.7 | -0.315 | -14.4 | 0.413
10 | O=C([O-])CC(O)(CC(=O)[O-])C(=O)[O-].O=C([O-])CC(O)(CC(=O)[O-])C(=O)[O-].[Bi+3].[K+].[K+].[K+].[K+].[K+] | -1.08 | -0.559 | -0.17 | 0.156 | -0.856 | 0.952 | -0.691 | -1.2 | -0.266 | -15.3
11 | CCC[C@H](N[C@@H](C)C(=O)N1[C@H](C(=O)O)C[C@@H]2CCCC[C@@H]21)C(=O)OCC | 1.9 | 3.94 | 2.49 | 2.02 | 2.66 | 2.59 | 0.292 | 0.563 | 1.95 | 0.674
12 | COc1ccc2cccc(CCNC(C)=O)c2c1 | -3.08 | -0.948 | -1.76 | -2.3 | -1.63 | -4.45 | -2.84 | -2.11 | -2.45 | -0.361
13 | N=c1nc(N2CCCCC2)cc(N)n1O | 0.473 | -0.191 | 0.732 | -0.0641 | -0.0574 | -3.42 | 1.05 | -0.657 | 1.35 | -1.69
14 | Nc1nc2c(ncn2COC(CO)CO)c(=O)[nH]1 | -0.593 | 2.32 | -1.01 | 1.05 | 1.32 | 1.03 | -1.32 | -0.797 | -0.103 | 1.94
15 | COc1ccc([C@@H]2Sc3ccccc3N(CCN(C)C)C(=O)[C@@H]2OC(C)=O)cc1 | -1.14 | -1.86 | 0.795 | -0.923 | -2.92 | -0.0969 | -0.232 | -1.32 | -1.92 | 0.713
16 | CC(=O)OCC(=O)[C@@]1(O)CC[C@H]2[C@@H]3CCC4=CC(=O)C=C[C@]4(C)[C@@]3(Cl)[C@@H](Cl)C[C@@]21C | 0.772 | 1.33 | 1.5 | 3.59 | 0.199 | -1.27 | 8.39 | -2.64 | -2.25 | 1.64
17 | C[C@@H]1O[C@@H]1P(=O)(O)O | -0.0235 | -0.548 | -0.0992 | 1.37 | 2.18 | 1.12 | 0.39 | -0.299 | 0.0548 | 1.68
18 | NS(=O)(=O)c1cc2c(cc1Cl)N=CNS2(=O)=O | -2.49 | -1.85 | 0.251 | -2.53 | -3.41 | -3.61 | -4.62 | -3.95 | -5.67 | 0.373
19 | CC(C)(C#N)c1cc(Cn2cncn2)cc(C(C)(C)C#N)c1 | 1.13 | 0.615 | 0.764 | -0.00856 | 0.325 | 1.21 | 2.39 | -0.235 | 2.45 | 1.01
20 | CC(C)(Oc1ccc(Cl)cc1)C(=O)O | -2.6 | 1.37 | -0.722 | -1.38 | 0.448 | -2.21 | 5.23 | 0.614 | -0.459 | -0.393
21 | CC(C)(O)c1ccccc1CC[C@@H](SCC1(CC(=O)O)CC1)c1cccc(/C=C/c2ccc3ccc(Cl)cc3n2)c1 | -0.862 | 0.461 | -2.4 | -1.33 | -0.172 | -2.63 | -3.15 | -1.21 | -0.324 | -15.7
22 | NC[C@@H]1O[C@H](O[C@H]2[C@@H](O)[C@H](O[C@@H]3[C@@H](O)[C@H](N)C[C@H](N)[C@H]3O[C@H]3O[C@H](CO)[C@@H](O)[C@H](O)[C@H]3N)O[C@@H]2CO)[C@H](N)[C@@H](O)[C@@H]1O | 0.301 | 2.89 | 0.972 | 0.973 | 1.1 | 1.84 | -2.1 | -0.26 | 0.401 | 0.0349

From the supplement of paper PMC8253809
